Source: PubChem BioAssay (several laboratories)
HMGR II inh: E. faecalis class II HMG-CoA reductase inhibition; AID 1066; 190,000 compounds, 0.41% hits; inhibition, % at 10 µM; purified E. faecalis HMGR, NADPH absorbance 340 nm kinetic;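 active means inhibition above a set limit, the median over all tested compounds plus 3 SD, cut at about 9.5% in these data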;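 further: enzyme runs in reverse so mevalonate oxidation gives rising NADPH absorbance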
ROMK mod: human ROMK K+ channel modulation, primary screen. Tet-inducible ROMK, thallium flux fluorescence; actives lie on both sides. B-score at 10 µM. AID 1918. P48048. 130,000 compounds, 2% hits;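 active means signal ratio slope over the read window, or its plate-corrected B-score, at least 3 SD from the plate mean, either direction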;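 further: B-score of the F/F0 ratio slope over 7 to 12 s after thallium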
Target sequence (P48048 whole entry, looked up): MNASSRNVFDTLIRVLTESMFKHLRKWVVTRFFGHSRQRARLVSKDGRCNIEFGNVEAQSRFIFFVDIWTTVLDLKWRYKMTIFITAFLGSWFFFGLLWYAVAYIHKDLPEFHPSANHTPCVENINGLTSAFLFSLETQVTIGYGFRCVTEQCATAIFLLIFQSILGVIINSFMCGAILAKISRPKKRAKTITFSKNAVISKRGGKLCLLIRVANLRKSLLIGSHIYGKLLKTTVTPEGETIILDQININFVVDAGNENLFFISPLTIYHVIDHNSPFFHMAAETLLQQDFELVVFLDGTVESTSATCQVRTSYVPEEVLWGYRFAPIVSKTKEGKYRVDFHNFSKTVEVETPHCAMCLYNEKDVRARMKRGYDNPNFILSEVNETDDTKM
zVAD death inh: blocks zVAD induced death of L929 cells. 220,000 compounds, 0.38% hits. viability rescue, % at 10 µM. L929 zVAD necroptosis rescue, ATP luminescence, 24 h; with zVAD 60 µM. AID 1377;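 active means activation, scaled between plate controls, above about 75%, limit read from the data; inactive means activation under that limit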
14-3-3 Bad inh: disrupts binding of bovine 14-3-3 zeta to phospho-Bad peptide; P63103; TR-FRET 14-3-3zeta/Dy647-pBad peptide displacement, 1 h; inhibition, % at 21.7 µM; 220,000 compounds, 0.71% hits; AID 781;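 active means inhibition above about 70%, limit read from the data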
Target sequence (P63103 whole entry, looked up): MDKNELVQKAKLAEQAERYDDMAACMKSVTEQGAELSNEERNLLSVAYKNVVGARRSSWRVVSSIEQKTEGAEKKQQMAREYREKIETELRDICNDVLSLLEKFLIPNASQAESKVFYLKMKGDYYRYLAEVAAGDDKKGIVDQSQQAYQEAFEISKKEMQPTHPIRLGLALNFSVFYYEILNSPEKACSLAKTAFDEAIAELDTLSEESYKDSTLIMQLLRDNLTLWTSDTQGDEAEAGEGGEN
m-calpain inh: blocks pig calpain II enzyme activity. purified calpain II, fluorogenic peptide substrate, 30 min. 220,000 compounds, 0.37% hits. inhibition, % at 16 µM;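 active means inhibition above about 50%, limit read from the data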
TNF death inh: TNF-alpha cell death inhibition in Jurkat FADD-/- cells; 220,000 compounds, 0.068% hits; AID 463075; activation (protection from cell death), % at 10 µM; Jurkat FADD-/- TNF necroptosis rescue, ATP luminescence, 24 h; 0 = TNF only, 100 = no-TNF cells;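 active means activation, meaning protection from cell death, of at least 50% relative to plate controls; inactive means activation below 50%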;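 further: necroptosis triggered by 40 ng/mL TNF-alpha added together with compound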
Numbers stand for hits; [ ] = dose if it differs, or a comment. The list is not random: actives were taken first. Their share in the collection is about 3%.

Results for O=C(CCCSc1nc2ccccc2[nH]1)N1CCN(c2ccc([N+](=O)[O-])cc2)CC1 ?
HMGR II inh: inactive; ROMK mod: -5.4; zVAD death inh: inactive; 14-3-3 Bad inh: inactive; m-calpain inh: inactive; TNF death inh: inactive

Results for CCCc1nc(SCC(=O)c2ccccc2)c2c(=O)n(C)c(=O)n(C)c2n1 ?
HMGR II inh: inactive; zVAD death inh: inactive; 14-3-3 Bad inh: inactive; m-calpain inh: 52.7; TNF death inh: inactive

Results for OC(CN1CCOCC1)c1ccc(F)cc1 (centres undefined) ?
HMGR II inh: inactive; ROMK mod: inactive; zVAD death inh: inactive; 14-3-3 Bad inh: inactive; m-calpain inh: inactive; TNF death inh: inactive

How did Cc1nn(C)c(Cl)c1C(=O)NCC(=O)Nc1ccc(C(C)C)cc1 do in these assays?
HMGR II inh: inactive; ROMK mod: inactive; zVAD death inh: inactive; 14-3-3 Bad inh: inactive; m-calpain inh: inactive; TNF death inh: inactive

Results for Cc1cccc2[nH]c(SCC(=O)N3CCOCC3)nc12 ?
HMGR II inh: 11; ROMK mod: inactive; zVAD death inh: inactive; 14-3-3 Bad inh: inactive; m-calpain inh: inactive; TNF death inh: inactive

Results for COc1cccc(NC(=O)c2cc(-c3cccnc3)nc3c(Cl)cccc23)c1 ?
HMGR II inh: inactive; zVAD death inh: 83.8; 14-3-3 Bad inh: inactive; m-calpain inh: inactive; TNF death inh: inactive

How did O=S(=O)(Nc1ccc(-n2cccc2)cc1)c1ccc(Cl)cc1Cl do in these assays?
HMGR II inh: inactive; zVAD death inh: inactive; 14-3-3 Bad inh: inactive; m-calpain inh: 65; TNF death inh: inactive

What do the screens show for `COc1ccc(N=Cc2nc(-c3ccco3)oc2O)cc1`?
HMGR II inh: 11; ROMK mod: inactive; zVAD death inh: inactive; 14-3-3 Bad inh: inactive; m-calpain inh: inactive; TNF death inh: inactive

Results for C/C(CC(=O)Nc1ccc2c(c1)OCCO2)=N\NC(=O)c1ccccn1 ?
HMGR II inh: inactive; ROMK mod: inactive; zVAD death inh: inactive; 14-3-3 Bad inh: inactive; m-calpain inh: inactive; TNF death inh: inactive

Results for CC1(C)CC(=O)C2=C(C1)OC1=C(C(=O)CC(C)(C)C1)C2c1ccc(O)cc1O ?
HMGR II inh: inactive; ROMK mod: -8; zVAD death inh: inactive; 14-3-3 Bad inh: inactive; m-calpain inh: inactive; TNF death inh: inactive

Results for O=C1CSC(c2cccnc2)N1c1cccc(Cl)c1 (centres undefined) ?
HMGR II inh: 12.9; ROMK mod: inactive; zVAD death inh: inactive; 14-3-3 Bad inh: inactive; m-calpain inh: inactive; TNF death inh: inactive

Results for O=C(c1cc(-c2ccccc2)n[nH]1)N1CCc2c([nH]c3ccccc23)C1c1ccccn1 (centres undefined) ?
HMGR II inh: inactive; ROMK mod: inactive; zVAD death inh: inactive; 14-3-3 Bad inh: inactive; m-calpain inh: inactive; TNF death inh: inactive

What do the screens show for `O=S1(=O)CC2NC(=S)N(c3cccc(Br)c3)C2C1` (centres undefined)?
ROMK mod: inactive; zVAD death inh: inactive; 14-3-3 Bad inh: inactive; m-calpain inh: inactive; TNF death inh: inactive

Results for COc1ccc(CN2C(=O)c3cccnc3C2O)cc1 (centres undefined) ?
HMGR II inh: inactive; zVAD death inh: inactive; 14-3-3 Bad inh: 87; m-calpain inh: inactive; TNF death inh: inactive

What do the screens show for `CCCCn1nnnc1SCC(=O)NNC(=O)c1ccco1`?
HMGR II inh: inactive; ROMK mod: inactive; zVAD death inh: inactive; 14-3-3 Bad inh: inactive; m-calpain inh: inactive; TNF death inh: inactive

What do the screens show for `NCCCC[C@@H]1NC(=O)[C@H](CCC(=O)O)NC(=O)c2cc([N+](=O)[O-])cc(I)c2SC[C@@H](C(=O)NCC(N)=O)NC1=O`?
HMGR II inh: inactive; ROMK mod: inactive; zVAD death inh: inactive; 14-3-3 Bad inh: inactive; m-calpain inh: inactive; TNF death inh: inactive

What do the screens show for `Cc1ccc(C(=O)COC(=O)c2ccc3c(c2)C(=O)N(c2cccc4ncccc24)C3=O)cc1`?
HMGR II inh: inactive; ROMK mod: inactive; zVAD death inh: inactive; 14-3-3 Bad inh: 88.3; m-calpain inh: inactive; TNF death inh: inactive

How did COc1ccc(CN2CCOCC2)cc1 do in these assays?
HMGR II inh: inactive; zVAD death inh: inactive; 14-3-3 Bad inh: 74; m-calpain inh: inactive; TNF death inh: inactive

What do the screens show for `CCCCN(CC)CCCNC(=S)Nc1ccc2nc3n(c(=O)c2c1)CCCCC3`?
HMGR II inh: inactive; ROMK mod: inactive; 14-3-3 Bad inh: inactive; m-calpain inh: 65; TNF death inh: inactive

What do the screens show for `COc1ccc(-c2cc(C(=O)N3CCCc4ccccc43)no2)cc1`?
HMGR II inh: inactive; zVAD death inh: inactive; 14-3-3 Bad inh: inactive; m-calpain inh: 52.9; TNF death inh: inactive

How did O=C(NCCc1c[nH]c2ccccc12)C(=O)NCC(c1ccco1)N1CCN(c2ccccc2)CC1 (centres undefined) do in these assays?
HMGR II inh: inactive; ROMK mod: inactive; zVAD death inh: inactive; 14-3-3 Bad inh: inactive; m-calpain inh: inactive; TNF death inh: inactive

How did Cc1[nH]c2c(C)cccc2c1CC(=O)O do in these assays?
HMGR II inh: inactive; ROMK mod: inactive; zVAD death inh: inactive; 14-3-3 Bad inh: 86; m-calpain inh: inactive; TNF death inh: inactive

What do the screens show for `CCCCNC(=O)CN1C(=O)NC2(CCCc3ccccc32)C1=O` (centres undefined)?
HMGR II inh: inactive; zVAD death inh: inactive; 14-3-3 Bad inh: inactive; m-calpain inh: inactive; TNF death inh: inactive

Results for CN1CCc2c(sc(NC(=O)c3cc4cc([N+](=O)[O-])ccc4s3)c2C(N)=O)C1 ?
HMGR II inh: inactive; ROMK mod: inactive; zVAD death inh: inactive; 14-3-3 Bad inh: 72; m-calpain inh: inactive; TNF death inh: inactive

What do the screens show for `CCc1ccc(N(C(=O)c2csnn2)C(C(=O)NC(C)(C)CC)c2cccnc2)cc1` (centres undefined)?
HMGR II inh: inactive; ROMK mod: inactive; zVAD death inh: inactive; 14-3-3 Bad inh: inactive; m-calpain inh: inactive; TNF death inh: inactive

How did CCOc1ccc2c(c1)nc(SCC(=O)c1cccs1)n2C do in these assays?
HMGR II inh: inactive; zVAD death inh: inactive; 14-3-3 Bad inh: 72.7; m-calpain inh: inactive; TNF death inh: inactive

How did COc1ccc(C)cc1S(=O)(=O)N(CC(N)=O)Cc1ccccc1 do in these assays?
HMGR II inh: inactive; ROMK mod: inactive; zVAD death inh: inactive; 14-3-3 Bad inh: inactive; m-calpain inh: inactive; TNF death inh: inactive

What do the screens show for `Cc1c(NC2=NC(C)(C)Cc3ccccc32)c(=O)n(-c2ccccc2)n1C`?
HMGR II inh: 11; ROMK mod: inactive; zVAD death inh: inactive; 14-3-3 Bad inh: inactive; m-calpain inh: inactive; TNF death inh: inactive

What do the screens show for `O=C1CCC([N+](=O)[O-])C(c2ccc(Cl)cc2Cl)N1` (centres undefined)?
HMGR II inh: inactive; ROMK mod: inactive; zVAD death inh: inactive; 14-3-3 Bad inh: inactive; m-calpain inh: inactive; TNF death inh: inactive

How did COC(=O)C1=C(C(=O)OC)[C@@H]2N(C)c3ccccc3[C@@]23C[C@@H](C(=O)OC)N(C(=O)c2cc(C)oc2C)C3=N1 do in these assays?
zVAD death inh: inactive; 14-3-3 Bad inh: inactive; m-calpain inh: inactive; TNF death inh: inactive
